Source: PubChem (National Center for Advancing Translational Sciences (NCATS))
D2 ag-1: activates the human D2 dopamine receptor; hit rate 0.084% among 360,000; P14416; DiscoveRx PathHunter D2 beta-arrestin, luminescence, 90 min; 100% = 57 uM dopamine signal; activation, % (test concentration not listed); AID 624465; in the data active = activation above about 40%
Target sequence (P14416 whole entry, looked up): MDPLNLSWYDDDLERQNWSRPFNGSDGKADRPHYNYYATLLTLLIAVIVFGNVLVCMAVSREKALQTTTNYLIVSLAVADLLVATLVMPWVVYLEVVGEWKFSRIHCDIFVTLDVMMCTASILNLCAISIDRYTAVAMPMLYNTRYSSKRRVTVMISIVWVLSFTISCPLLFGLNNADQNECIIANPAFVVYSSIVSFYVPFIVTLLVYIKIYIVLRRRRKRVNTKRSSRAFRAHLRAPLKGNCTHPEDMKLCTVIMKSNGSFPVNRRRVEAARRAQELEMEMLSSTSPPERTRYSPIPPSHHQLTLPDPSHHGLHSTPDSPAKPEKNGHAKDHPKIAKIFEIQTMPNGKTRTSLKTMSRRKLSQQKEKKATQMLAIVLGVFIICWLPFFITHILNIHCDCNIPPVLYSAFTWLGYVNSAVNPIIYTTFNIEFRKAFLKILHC
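Agonist mode: compounds alone added to overnight-plated D2 PathHunter cells for 90 min at 37 C, with 57 uM final dopamine (EC100) defining full response. Beta-arrestin recruitment detected by chemiluminescent reagent, read after 1 h at ambient temperature.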
D2 ag-2: activates the human D2 dopamine receptor; hit rate 0.53% among 340,000; HEK293 T-REx D2 cells, calcium flux agonist mode; P14416; activation, % at 2 µM;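 active = activation over 3 SD above normal in the single-dose calcium agonist read, cut at about 30% in these data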
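Agonism is scored from calcium flux in a force-coupled, inducible HEK293 cell line expressing D2, read kinetically for 180 s after compound addition against dopamine controls.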
D2 PAM-1: positively modulates the human D2 dopamine receptor allosterically | HEK293 T-REx D2, calcium flux, EC20 dopamine potentiation | hit rate 0.34% among 340,000 | potentiation, % at 10 µM | AID 485347;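 active = potentiation over 3 SD above the plate norm, cut at about 30% in these data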
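Cells plated with tetracycline inducer and held overnight at 30 C; calcium dye loaded 30–90 min at room temperature; baseline taken, compound added and read 180 s; EC20 dopamine then added and read 180 s.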
D2 PAM-2: positive allosteric modulators of human D2 dopamine receptor. P14416. DiscoveRx D2 beta-arrestin cells, luminescence, 90 min; 100% = 57 uM dopamine signal. potentiation, % (concentration not given with the values). hit rate 0.23% among 360,000; in the data active = potentiation above about 50%
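D2 cells co-treated with compound plus 50 nM dopamine (EC20) for 90 min at 37 deg C to detect potentiation. Beta-arrestin recruitment was read as enzyme-fragment luminescence after 1 h at ambient temperature. Full response was set by 57 uM dopamine.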
D2 antag: D2 dopamine receptor (human) antagonism; P14416; hit rate 2% among 340,000; HEK293 TREx D2 cells, calcium flux, dopamine EC80; inhibition, % at 10 µM; AID 485344; in the data active = inhibition above about 30%; inactive = below that, where a call was filed
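Calcium flux kinetic readout in an inducible HEK293 TREx D2 line plated overnight at 30 C. After 180 s compound exposure, an EC80 dopamine challenge follows with another 180 s kinetic read to detect antagonism.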
Of the large screens only hits and unclear results are named; the others gave an inactive call. The list is not random: actives were taken first. Their share in the collection is about 2.4%.

O=C(c1ccco1)[C@@H]1[C@@H]2C(=O)N(c3ccc(F)cc3)C(=O)[C@@H]2[C@H]2C=Cc3ccccc3N21	D2 antag 43
O=C(O)CCC(=O)CCC(=O)c1ccccc1	D2 antag 34.6
CCCC(=O)N1CCCC1(C)C(=O)Nc1ccc(OC(F)F)cc1 (stereo unspecified)	none (no result: D2 ag-2, D2 PAM-1, D2 antag)
N/C(Cc1ccc(Cl)cc1)=N\OC(=O)Cc1ccc([N+](=O)[O-])cc1	D2 ag-1 inconclusive, D2 PAM-2 86
N/C(=N\OC(=O)c1ccc(Cl)c(Cl)c1)c1cccnc1	D2 ag-1 inconclusive, D2 PAM-2 116.6
CCCCNC(=S)NNC(=O)c1ccco1	D2 PAM-1 46
C=CCNC(=S)NNC(=O)CC12CC3CC(CC(C3)C1)C2	D2 antag 34
Clc1ccc(CNC2CCN(Cc3ccccc3)CC2)cc1	none
Cn1c(NCC(O)c2ccccc2)nc2c1c(=O)n(Cc1ccc(Cl)c(Cl)c1)c(=O)n2C (stereo unspecified)	D2 PAM-2 54 (no result: D2 ag-2, D2 PAM-1, D2 antag)
CCOC(=O)N1CCN(S(=O)(=O)CCNC(=O)c2ccc(OC)cc2)CC1	D2 antag 34.1
COc1ccc(OCc2cc(C(=O)N(C)CCC3CCOCC3)no2)c(Cl)c1	D2 antag 65
Cc1ccc(-n2nc3c(c2NC(=O)c2ccco2)CS(=O)C3)c(C)c1 (stereo unspecified)	D2 antag 33
O=C1c2cccc(O)c2C(=O)c2c(O)cc(CO)cc21	D2 PAM-2 88.9 (no result: D2 ag-2, D2 PAM-1, D2 antag)
COCCN(CC(=O)Nc1cccc(C)c1C)C(=O)c1ccc2c(c1)OCO2	none
S=C(Nc1ccccc1Cl)NC1CCN(Cc2ccccc2)CC1	D2 antag 85
Cc1[nH]n2c(=O)c3c(nc2c1-c1ccccc1)CCC3	D2 antag 36
Cn1cccc1CNCc1ccccc1Cl	D2 ag-2 50
CCOc1ccc(C(=O)Nc2ccc3c(c2)OCCO3)cc1OC	none
NC1=NC[C@H](Cc2ccc(O)cc2)N1CCc1cccc(F)c1	D2 antag 39
CCOC(=O)C1CCCN(S(=O)(=O)c2ccc(C)cc2)C1 (stereo unspecified)	none
Oc1ccc[n+](CCCCC[n+]2cccc(O)c2)c1	none
Cc1ccc(OCCN2CCN(CC(O)Cn3c4ccccc4c4ccccc43)CC2)cc1 (stereo unspecified)	D2 ag-2 63, D2 antag 63 (no result: D2 ag-1, D2 PAM-2)
COc1ccccc1CC(=O)Nc1ccc2nc(Nc3cccc(C(F)(F)F)c3)cc(C)c2c1	none (no result: D2 ag-1, D2 PAM-2, D2 antag)
COc1cccc(CC(=O)Nc2ccccc2C(=O)N2CCOCC2)c1	none
COc1ccc(OC)c(S(=O)(=O)Nc2cccc3c(O)cccc23)c1	none (no result: D2 ag-2, D2 PAM-1, D2 antag)
COc1ccccc1C(=O)NC(=S)Nc1cccnc1Cl	none
CC(CNC(=O)c1sc2ncccc2c1-n1cccc1)c1ccccc1 (stereo unspecified)	none (no result: D2 ag-1, D2 PAM-2, D2 antag)
Cc1cccc(NC(=O)C(=O)NCC(c2ccc3c(c2)OCO3)N2CCOCC2)c1C (stereo unspecified)	none (no result: D2 ag-1, D2 PAM-2, D2 antag)
COC(=O)c1ccc(C2OCC(C)(C)CO2)cc1	none
CCCC[n+]1ccn(C2=C([O-])c3ccccc3C(=O)/C2=N\S(=O)(=O)c2ccc(Cl)cc2)c1	D2 antag 33.7
CC(C)Oc1ccc(CNC(=O)CCCN2C(=O)c3cccnc3Oc3ccc(Cl)cc32)cc1	none (no result: D2 ag-1, D2 PAM-2, D2 antag)
NC(=O)CSc1nnc(-c2cnccn2)n1-c1ccccc1	D2 PAM-1 36
NC(=O)C1(N2CCCCC2)CCN(Cc2ccc(Br)cc2)CC1	D2 antag 36.8
COc1ccc(-c2cc(C(=O)OCC(=O)NC(C)C)c3ccccc3n2)cc1	none
Cc1oc2c(c1C(=O)c1ccc(Cl)cc1)C(=O)C(=O)c1ccccc1-2	D2 PAM-2 108.5
O=C(CCc1ccc(S(=O)(=O)N2CCOCC2)cc1)N/N=C/c1ccc(O)c(O)c1O	D2 ag-1 inconclusive, D2 PAM-2 82.1
CCCCn1c(CNC(=O)CCC)nc2ccccc21	D2 antag 34
CCCCN(C)CCNC(=O)c1cc2c(-c3ccccc3F)nn(C)c2s1	D2 ag-2 32
O=C(NCc1ccccc1)C1CCN(S(=O)(=O)c2ccc(N3CCCC3=O)cc2)CC1	none
COc1ccc(-n2nnnc2SCC(=O)c2cccc(OC)c2)cc1	none
Oc1ccc(N=Cc2ccc(O)c(O)c2)cc1	D2 ag-1 inconclusive, D2 PAM-2 82.6
Cn1cc(CN2CCC(O)CC2)c(-c2ccc(Oc3ccccc3)cc2)n1	none
COc1cccc(-c2noc(COc3ccccc3Cl)n2)c1	none (no result: D2 ag-1, D2 PAM-2, D2 antag)
COc1ccc(OC)c(NC(=O)Nc2ccc(Cl)cc2)c1	D2 antag 46
COc1ccc(C(CNC(=O)c2oc3ccc(Br)cc3c2C)N2CCCCC2)cc1 (stereo unspecified)	none
CN1C(C(=O)NCc2ccccc2)CC2Cn3c(nc4cc5ccccc5cc43)C21 (stereo unspecified)	none
O=S(=O)(NCC1CCN(Cc2ccccc2)CC1)c1ccccc1C(F)(F)F	D2 antag 54
O=C1CCCCC1(c1ccccc1)c1ccccc1	none (no result: D2 ag-2, D2 PAM-1, D2 antag)
Cc1ccccc1-n1ncc(C(C)NC(=O)c2ccccc2)c1C (stereo unspecified)	D2 antag 36
c1ccc2sc(-c3ccc4c(c3)OCO4)nc2c1	D2 PAM-1 31.1
O=C(CN1CCN(C2CCCCC2)CC1)c1c[nH]c2ccccc12	D2 antag 41.6
CCOC(=O)c1cc(-c2ccccc2)n(CC(=O)Nc2ccc(OC)cc2OC)c1C	none (no result: D2 ag-1, D2 PAM-2, D2 antag)
O=C(COc1ccccc1-c1ccccc1)N/N=C/c1cccc2ccccc12	none
CCN1CCN(Cc2ccc(NC(=O)c3ccc(C)c(NC(=O)c4c[nH]c5cc(C(F)(F)F)ccc5c4=O)c3)cc2C(F)(F)F)CC1	D2 antag 36.1
CC(=O)c1cccc(N(CC(=O)Nc2ccccc2F)S(C)(=O)=O)c1	D2 antag 46
COC(=O)CN1C(c2cccc(Cl)c2)=Nc2ccc(Cl)cc2C1c1ccccc1 (stereo unspecified)	none
CCNC(=S)N(CCc1c(C)[nH]c2ccc(C)cc12)Cc1cc(OC)c(OC)c(OC)c1	none
Cc1ccc([N+](=O)[O-])cc1N/C=C1\CCCCC1=O	D2 antag 52
CCN(CC)CC#CCC(O)(c1ccccc1)c1ccc(Br)cc1 (stereo unspecified)	D2 antag 34
COc1ccccc1N1CCN(C(=O)c2cnc(N3CCCCC3)c3ccccc23)CC1	none (no result: D2 ag-1, D2 PAM-2, D2 antag)
CC(O)(c1cccc(F)c1)c1nc(-c2ccc(S(C)(=O)=O)cc2)cs1 (stereo unspecified)	none (no result: D2 ag-2, D2 PAM-1, D2 antag)
COc1cc(-c2csc(C)n2)ccc1O	none
CCOC(=O)c1oc2ccccc2c1COC(=O)CNC(=O)c1cccc(C)c1	none
CC(C)c1ccc(C2c3c(-c4ccccc4O)n[nH]c3C(=O)N2CCc2ccccc2)cc1 (stereo unspecified)	none (no result: D2 ag-1, D2 PAM-2, D2 antag)
